# Laboratory results taken from the supplement of paper PMC9588786.
# Where a name gives a salt, the structure may show the parent alone. ± gives the standard deviation of the averaged measurements.
# Test system: HT-1080
# Assay: relative cell viability with RSL3 co-treatment (fraction of control); higher = stronger protection from RSL3-induced ferroptosis (higher viability)
# Settings: 10 µM
# 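Note: viability read as CCK-8 absorbance at 450 nm in cells co-exposed to the GPX4 inhibitor RSL3, relative to a 0.01% DMSO vehicle control.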
row,Compound,relative cell viability
1,C[C@@H](NC(=O)c1ncnc(N)c1Cl)c1ncc(C(=O)Nc2cc(C(F)(F)F)c(Cl)cn2)s1,0.6467 ± 0.0058
2,CNCc1ccc(-c2cc(-c3nc(-c4ccc(S(=O)(=O)C(C)C)cc4)cnc3N)on2)cc1,0.47 ± 0.026
3,CC(C)(C)c1cc(NC(=O)Nc2ccc(-c3cn4c(n3)sc3cc(OCCN5CCOCC5)ccc34)cc2)no1 [Quizartinib (AC220)],0.473 ± 0.04
4,OCCn1cc(-c2cnc3nnn(Cc4ccc5ncccc5c4)c3n2)cn1,0.813 ± 0.09
5,Cc1cc2c(F)c(Oc3ncnn4cc(OC[C@@H](C)OC(=O)[C@H](C)N)c(C)c34)ccc2[nH]1,0.653 ± 0.095
6,Cc1ncc(-c2ccnc(Nc3ccc(S(C)(=O)=O)cc3)n2)n1C(C)C,0.43 ± 0.095
7,Oc1c(F)cc(-c2cnccc2-c2ccc(N3CCOCC3)cc2)cc1F,0.757 ± 0.072
8,CN1CCC(CNc2ccc3ncc(-c4cccc(OC(F)(F)F)c4)n3n2)CC1 [SGI-1776 free base],0.507 ± 0.16
9,CN1CC[C@H](c2c(O)cc(O)c3c(=O)cc(-c4ccccc4Cl)oc23)[C@H](O)C1 [Flavopiridol HCl],0.763 ± 0.17
10,"O=c1cc(-c2ccccc2)oc2c(O)c(O)ccc12 [7,8-Dihydroxyflavone]",0.713 ± 0.011
11,Cc1nc(N)sc1-c1ccnc(Nc2ccc(N3CCOCC3)cc2)n1,0.6 ± 0.095
12,COc1c(C)c(C(=O)c2ccc(N)c(C(=O)O)c2)n2ccccc12,0.653 ± 0.14
13,Cc1cc(Nc2cc(N3CCN(C)CC3)nc(/C=C/c3ccccc3)n2)n[nH]1,0.203 ± 0.1
14,Fc1cc(-c2cccc3ncc(-c4cnn(C5CCNCC5)c4)nc23)cc(F)c1CN1CCOCC1,0.787 ± 0.058
15,"C=CC(=O)Nc1cccc(Nc2nc(Nc3ccc(N4CCN(C(C)=O)CC4)cc3OC)ncc2C(F)(F)F)c1 [Rociletinib (CO-1686, AVL-301)]",0.573 ± 0.2
16,O=C(Nc1cccnc1)c1cc(-c2ccnc(F)c2)ccc1OCc1ccccc1,0.627 ± 0.06
17,CC(=O)Nc1nc(C)c(-c2ccc(Cl)c(S(=O)(=O)NCCO)c2)s1,0.603 ± 0.057
18,COc1cc(N2CCC(N3CCN(C)CC3)CC2)ccc1Nc1ncnc(Nc2ccccc2S(=O)(=O)C(C)C)n1,0.807 ± 0.023
19,C=CC(=O)Nc1ccc2ncnc(Nc3ccc(OCc4cccc(F)c4)c(Cl)c3)c2c1,1.01 ± 0.01
20,C=CC(=O)Nc1ccc2ncnc(Nc3cccc(Br)c3)c2c1,0.593 ± 0.055

row,Compound,relative cell viability
1,Cc1ccc(-n2nc(C(C)(C)C)cc2NC(=O)Nc2ccc(OCCN3CCOCC3)c3ccccc23)cc1 [Doramapimod (BIRB 796)],0.57 ± 0.03
2,CC(C)(O)CC(=O)NCCn1ccc2ncnc(Nc3ccc(Oc4cccc(C(F)(F)F)c4)c(Cl)c3)c21,0.567 ± 0.04
3,C#Cc1cccc(Nc2ncnc3cc(OC)c(OCCCCCCC(=O)NO)cc23)c1,0.793 ± 0.046
4,OCCn1cc(-c2ccc3c(c2)CC/C3=N\O)c(-c2ccncc2)n1,0.687 ± 0.13
5,CCN(C)S(=O)(=O)Nc1ccc(F)c(C(=O)c2c[nH]c3ncc(-c4cnc(C5CC5)nc4)cc23)c1F,0.71 ± 0.017
6,CC(C)(C)c1ccc(S(=O)(=O)/C=C/C#N)cc1,0.707 ± 0.015
7,Cn1c(Nc2ccc(C(F)(F)F)cc2)nc2cc(Oc3ccnc(-c4ncc(C(F)(F)F)[nH]4)c3)ccc21,0.593 ± 0.091
8,COC(=O)c1ccc2c(c1)NC(=O)/C2=C(\Nc1ccc(N(C)C(=O)CN2CCN(C)CC2)cc1)c1ccccc1 [Nintedanib (BIBF 1120)],0.9 ± 0.12
9,COc1cc(-c2cc(-c3ccc(N4CCNCC4)cc3)cnc2C)cc(OC)c1OC,0.74 ± 0.075
10,Oc1ccc(-c2nc(-c3ccc(F)cc3)c(-c3ccncc3)[nH]2)cc1,0.717 ± 0.05
11,Clc1ccc(C2(c3ccc(-c4cn[nH]c4)cc3)CCNCC2)cc1,0.373 ± 0.068
12,Nc1nc(Nc2ccc(S(N)(=O)=O)cc2)nn1C(=O)c1c(F)cccc1F,0.53 ± 0.095
13,O=c1ccc2ccc(O)c(O)c2o1 [Daphnetin],0.85 ± 0.017
14,CCCCCCCCc1ccc(CCC(N)(CO)CO)cc1 [Fingolimod (FTY720) HCl],0.253 ± 0.1
15,Cn1sc(=O)n(Cc2ccccc2)c1=O,0.887 ± 0.11
16,CCNc1nc(Nc2cc(F)c(C(=O)N3CCOCC3)cc2OC)ncc1C(F)(F)F,0.69 ± 0.089
17,CCCCCCCCCCCCCCCCOP(=O)([O-])OCC[N+](C)(C)C [Miltefosine],0.6 ± 0.13
18,CO[C@H]1CC[C@H](N2C(=O)CNc3ncc(-c4ccc(C(C)(C)O)nc4)nc32)CC1,0.733 ± 0.091
19,NCC(=O)Nc1ccc(-n2nc(C(F)(F)F)cc2-c2ccc3c(ccc4ccccc43)c2)cc1,0.06 ± 0.056
